In PubChem BioAssay AID1347420 (Sanford-Burnham Center for Chemical Genomics, 2020):
In all, about 1,300 compounds went through this assay and about 980 (75%) were called active. Not shown: some 4% with an inconclusive outcome. This is one part of the list. Values without a mark were called inactive.

molecular target: Sulfhydryl oxidase 1 (Homo sapiens) (UniProt O00391); assay: QSOX1 enzyme inhibitors, primary screen, biochemical, HyperBlu H2O2 luminescence, HTS (AID 1347420); conditions: recombinant QSOX1, HyperBlu H2O2 luminescence, at 12.5 µM, stronger effect = higher value; active = any value above zero unless noted; also: values above 100% were filed as inconclusive
Sequence (O00391 whole entry, looked up): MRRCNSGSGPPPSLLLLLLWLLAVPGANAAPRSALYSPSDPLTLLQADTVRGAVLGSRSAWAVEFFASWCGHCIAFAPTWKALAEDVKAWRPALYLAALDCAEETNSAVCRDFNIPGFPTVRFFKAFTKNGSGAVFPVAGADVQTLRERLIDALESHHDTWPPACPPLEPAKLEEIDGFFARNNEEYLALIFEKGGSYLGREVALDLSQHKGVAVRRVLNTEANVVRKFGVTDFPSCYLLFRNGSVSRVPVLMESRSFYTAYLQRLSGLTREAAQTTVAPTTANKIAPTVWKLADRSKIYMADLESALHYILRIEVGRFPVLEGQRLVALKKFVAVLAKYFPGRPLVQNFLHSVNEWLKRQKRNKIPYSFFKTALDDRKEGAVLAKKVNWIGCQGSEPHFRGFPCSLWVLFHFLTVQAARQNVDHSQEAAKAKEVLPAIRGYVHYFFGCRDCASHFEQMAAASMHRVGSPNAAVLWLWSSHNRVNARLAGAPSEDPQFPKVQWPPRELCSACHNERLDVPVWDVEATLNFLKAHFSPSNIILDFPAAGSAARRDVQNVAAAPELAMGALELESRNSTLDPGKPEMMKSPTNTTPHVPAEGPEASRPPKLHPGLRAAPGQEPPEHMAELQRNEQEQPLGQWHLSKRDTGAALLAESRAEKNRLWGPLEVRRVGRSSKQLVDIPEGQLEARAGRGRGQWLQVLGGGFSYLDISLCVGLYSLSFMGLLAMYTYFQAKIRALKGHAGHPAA

Structure (SMILES)	inhibition
O=C(N[C@H]1CN2CCC1CC2)c1ccc(Cl)cc1	8.6% (active)
CC(C)NC(C)Cc1ccc(I)cc1 (stereo unspecified)	19.1% [setting not given] (active)
Fc1ccc(C(OCCN2CCN(CCCc3ccccc3)CC2)c2ccc(F)cc2)cc1	14.6% (active)
O=C(O)c1nn(Cc2ccc(Cl)cc2Cl)c2ccccc12	-13% [setting not given]
c1ccc2cc(CC3=NCCN3)ccc2c1	11% [setting not given] (active)
CCC1(c2ccc(N)cc2)CCC(=O)NC1=O (stereo unspecified)	27.6% [setting not given] (active)
NCc1cc(=O)[nH]o1	10.1% (active)
c1ccc2c(c1)OCC(C1=NCCN1)O2 (stereo unspecified)	3.2% (active)
O=C(O)CC[N+](=O)[O-]	12% [setting not given] (active)
NC1CC1c1ccccc1 (stereo unspecified)	14.9% (active)
O=C1C=CC(=O)C=C1	16.8% (active)
CN(N=O)c1ccc(O)c(O)c1	9% (active)
C[C@]12CCC3C(CC[C@H]4C[C@H](O)CC[C@]34C)C1CC[C@@H]2C(=O)CO (stereo partly specified)	5.6% (active)
C=CCN(C1=NCCN1)c1c(Cl)cccc1Cl	9.6% (active)
CC(=O)[C@H]1CC[C@H]2[C@@H]3CC[C@H]4C[C@](C)(O)CC[C@]4(C)[C@H]3CC[C@]12C	11.6% [setting not given] (active)
C#CCOC(=O)C1=CCCN(C)C1	17.9% (active)

Structure (SMILES)	inhibition
O=c1[nH]c2ccccc2n1CCCN1CCC(n2c(=O)[nH]c3cc(Cl)ccc32)CC1	4.5% [setting not given] (active)
N[C@@]1(C(=O)O)CC[C@@H](C(=O)O)C1	12.2% (active)
COc1ccc2c(c1)C13CCCCC1C(C2)N(C)CC3 (stereo unspecified)	11.3% [setting not given] (active)
NC(=O)CN1CCCC1=O	1% [setting not given] (active)
Oc1ccc2c3c1O[C@H]1c4oc5ccccc5c4C[C@@]4(O)C(C2)N(CC2CC2)CCC314 (stereo partly specified)	18.4% [setting not given] (active)
CC(C)c1cccc(C(C)C)c1O	16.7% (active)
CP(=O)(O)C1=CCNCC1	-0.7%
CC(=O)NBr	9.5% (active)
CC(=O)[C@H]1CC[C@H]2[C@@H]3CC[C@H]4C[C@H](O)CC[C@]4(C)[C@H]3C(=O)C[C@]12C	5% [setting not given] (active)
CC(C)NP(=O)(NC(C)C)OP(=O)(NC(C)C)NC(C)C	-1.6%
CC(=O)[C@H]1CCC2C3CC[C@H]4C[C@H](O)CC[C@]4(C)C3CC[C@@]21C (stereo partly specified)	4.6% [setting not given] (active)
Ic1ccccc1CNC1C2CCN(CC2)C1C(c1ccccc1)c1ccccc1 (stereo unspecified)	11% (active)
CN1CCC(c2c[nH]c3ccc(O)cc23)CC1	84% (active)
CCCN1CCC[C@@H]2Cc3nc(N)ncc3C[C@H]21	14.3% (active)
COc1ccc2c(c1)c(CCN1CCOCC1)c(C)n2C(=O)c1cccc(Cl)c1Cl	-15.7%
